Experimental findings from PubChem BioAssay (Tox21) are described below.

A number with no mark means an inactive call. Records with an inconclusive call do not appear. The source made the active and inactive calls. Unless noted, calls follow the shape of the full dose curve.

Assay [1] is described as follows: Nuclear factor erythroid 2-related factor 2/antioxidant responsive element (Nrf2/ARE) small molecule agonists: qHTS cell viability counter screen in human keratinocytes (AID 1919968; active = well fitted curve in the direction sought with a large enough effect in the repeat runs; an effect the other way counts as inactive or inconclusive; also: nearly all actives have a fitted effect of over 55% in size; also: potency is read from the fitted curve at half-maximal effect). The procedure, abridged: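 Fluorescence read-out from CellTiter-Fluor after 1 h at 37 C. Wells held HaCaT-derived ARE-luciferase reporter cells (1,500/well) treated 23 h with DMSO-dissolved compounds. Run in the same wells as the luciferase agonist read.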
Background: qHTS replaces the single test concentration by a dilution series.

Assay [2] can be described thus: Nuclear factor erythroid 2-related factor 2/antioxidant responsive element (Nrf2/ARE) small molecule agonists: luciferase reporter gene qHTS assay in human keratinocytes (AID 1919969). Also: nearly all actives have a fitted effect of over 35% in size. Also: potency is read from the fitted curve at half-maximal effect. A general note: Reporter assays use an easily measured gene product as a stand-in for the process of interest.
Assay [3] has as its target Gonadotropin-releasing hormone receptor (Homo sapiens) (UniProt P30968). In words: Human gonadotropin-releasing hormone receptor (GnRHR) small molecule agonists, calcium flux assay in GnRHR-HEK293 cells (AID 1920063). Also: nearly all actives have a fitted effect of over 35% in size. An outline of the steps: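 Calcium-dye fluorescence, Ex/Em=480/540, recorded every 1 sec over 3 min after compound addition to GnRHR-HEK293 cells. Cells had been seeded 18 hours earlier and dye-loaded for 1 hour at 37 C. Fifteen concentrations, triplicates.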
Background: A change in cytosolic calcium serves as a functional read-out for many receptors and channels.

Assay [4] concerns the target KiSS-1 receptor (Homo sapiens) (UniProt Q969F8). In words: Human kisspeptin (KISS1R) small molecule agonists, calcium flux assay in KISS1R-HEK293 cells (AID 1920064; active = well fitted curve in the direction sought with a large enough effect in the repeat runs; an effect the other way counts as inactive or inconclusive). The procedure, abridged:
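Calcium flux read-out: kinetic fluorescence at Ex/Em=480/540, 1 s intervals over 3 min, after pin-tool compound addition to dye-loaded KISS1R-HEK293 cells. Fifteen concentrations, triplicates.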

Assay [5] in a line: G protein-coupled receptor (GPCR) small molecule agonists, calcium flux assay: HEK293 wild type cell line counter screen (AID 1920065). The procedure, abridged: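 Agonist mode; 18 h seeding at 37 C, 1 h dye load at 37 C; compounds pinned from DMSO, ATP as positive control; kinetic fluorescence 480/540 nm, 3 min, 1 s reads; 15 concentrations, triplicate.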
The nature of assay [6]: p53 small molecule agonists, cell-based qHTS assay with rat liver microsomes (AID 1963578). An outline of the steps: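 Fluorescence from a beta-lactamase reporter under a p53 response element was measured after cells had been incubated 16 h at 37 C with test compound and rat liver microsomes plus NADPH (0.5 mg/mL final each).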
Assay [7] in a line: p53 small molecule agonists, cell-based qHTS assay with human liver microsomes: qHTS cell viability counter screen (AID 1963579). Also: nearly all actives have a fitted effect of over 45% in size. An outline of the steps: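 Seed p53RE-bla cells at 4,000 per well; incubate 5 h at 37 C; add compound, human liver microsomes and NADPH; incubate 16 h at 37 C; add CellTiter-Glo; after 30 min at room temperature, read luminescence.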
A short description of assay [8]: p53 small molecule agonists, cell-based qHTS assay with rat liver microsomes: qHTS cell viability counter screen (AID 1963580). Also: nearly all actives have a fitted effect of over 45% in size. An outline of the steps:
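Cytotoxicity counter screen: intracellular ATP measured by CellTiter-Glo luminescence in the same wells as the beta-lactamase reporter read, on HCT-116 p53RE-bla cells exposed 16 h at 37 C to compounds with rat liver microsomes and NADPH, each 0.5 mg/mL final.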

Assay [9] can be described thus: p53 small molecule agonists, cell-based qHTS assay: qHTS cell viability counter screen (AID 1963581). Also: nearly all actives have a fitted effect of over 45% in size. The procedure, abridged: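 Cytotoxicity read-out: ATP-based luminescence (CellTiter-Glo, 30 min RT) measured in the same wells as the p53 reporter assay, HCT-116 p53RE-bla cells, 16 h compound exposure at 37 C.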
In assay [10] the target is 5-hydroxytryptamine receptor 2A (Homo sapiens) (UniProt P28223). As to the kind of experiment: 5-hydroxytryptamine receptor 2A (HTR2A) small molecule antagonists, cell-based qHTS assay (AID 1963586). Also: nearly all actives have a fitted effect of over 45% in size. The procedure, abridged:
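CHO cells stably expressing human HTR2A were plated for 18 h at 37 C, then loaded with calcium dye for 1 h. Compounds were preincubated 5 min at room temperature before DOI (4 nM solution) was added. Kinetic fluorescence was read for 3 min.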

Assay [11] has as its target Muscarinic acetylcholine receptor M1 (Homo sapiens) (UniProt P11229). As to the kind of experiment: Cholinergic receptor muscarinic 1 (CHRM1) small molecule agonists, cell-based qHTS assay (AID 1963589). Also: nearly all actives have a fitted effect of over 35% in size. An outline of the steps:
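Calcium flux read-out: kinetic fluorescence at 1 sec intervals after pin-tool compound addition to dye-loaded CHRM1-CHO cells (human M1). Agonist mode; 15 concentrations tested in triplicate independent runs.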

For assay [12], the target named is Beta-2 adrenergic receptor (Homo sapiens) (UniProt P07550). In words: Adrenergic beta2 receptor (ADRB2) small molecule antagonists, cell-based qHTS assay (AID 1963592). Also: series mostly up to about 92 µM; nearly all actives have a fitted effect of over 50% in size. An outline of the steps:
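Assay format: CHO-ADRB2 cells, 18-20hr seeding at 37C/5% CO2, then compound plus 1nM isoproterenol agonist mix for 0.5hr RT. Homogeneous time-resolved fluorescence cAMP detection after 1hr, expressed as 665/615 nm ratio.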

Assay [13] concerns the target D(2) dopamine receptor (Homo sapiens) (UniProt P14416). In words: Dopamine D2 receptor (DRD2) small molecule agonists, cell-based qHTS assay (AID 1963594). Also: nearly all actives have a fitted effect of over 35% in size. An outline of the steps: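 HEK293 cells stably expressing human DRD2, pre-treated with PDE inhibitor Ro20-1724 (0.1 mM final) and compound 10 min at room temperature, then stimulated with NKH477 (200nM […]) for 30 min. cAMP read by HTRF (665/620 nm).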

The target is the same in assay [14]. In words: Dopamine D2 receptor (DRD2) small molecule antagonists, cell-based qHTS assay (AID 1963595; active = well fitted inhibition curve with a large enough effect in the signal ratio in the repeat runs, with a control signal flat; the % refers to the signal ratio). The procedure, abridged:
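Stable D2 receptor HEK293 line, 24 h after seeding. Compound preincubated 10 min, then quinpirole (12 nM) with forskolin analogue NKH477 (200 nM), 30 min, room temperature. Detection by time-resolved FRET of cAMP.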

A short description of assay [15]: p53 small molecule agonists, cell-based qHTS assay (AID 1963582; active = well fitted activation curve with a large enough effect in the signal ratio in the repeat runs, not every such curve was filed as active; the % refers to the signal ratio). The procedure, abridged: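 Fluorescence intensity read-out of a beta-lactamase reporter under a p53 response element. Cells were exposed to DMSO-dissolved compounds for 16 h at 37 C, then developed with FRET substrate for 2 h at RT.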
Assay [16] has as its target 5-hydroxytryptamine receptor 2A (Homo sapiens) (UniProt P28223). As to the kind of experiment: 5-hydroxytryptamine receptor 2A (HTR2A) small molecule agonists, cell-based qHTS assay (AID 1963587). Also: nearly all actives have a fitted effect of over 30% in size. An outline of the steps: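 CHO cells stably expressing human HTR2A, plated 18 h, loaded with calcium dye 1 h at 37 C. Agonist mode: compounds added and intracellular calcium fluorescence recorded kinetically for 2 min at 1 sec intervals.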

The target in assay [17] is Muscarinic acetylcholine receptor M1 (Homo sapiens) (UniProt P11229). As to the kind of experiment: Cholinergic receptor muscarinic 1 (CHRM1) small molecule antagonists, cell-based qHTS assay (AID 1963588). Also: nearly all actives have a fitted effect of over 40% in size. Also: potency is read from the fitted curve at half-maximal effect. An outline of the steps: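 Compounds were tested at 15 concentrations in three independent runs. Dye-loaded CHRM1-CHO cells were exposed 5 min at room temperature before stimulation by acetylcholine added at 50nM. Intracellular calcium was read kinetically on FDSS for 3 min.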

A short description of assay [18]: cAMP Responsive Elements (CRE) small molecule agonists, cell-based qHTS assay (AID 1963590). An outline of the steps: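 Beta-lactamase reporter readout: LiveBLAzer B/G FRET substrate, 2 h at room temperature, added after 3 h compound treatment of CRE-bla HEK 293T cells at 37 C/5% CO2.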
Assay [19] is described as follows: cAMP Responsive Elements (CRE) small molecule antagonists, cell-based qHTS assay (AID 1963591; active = well fitted inhibition curve with a large enough effect in the signal ratio in the repeat runs, not every such curve was filed as active; the % refers to the signal ratio). An outline of the steps: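 HEK293T CRE-bla; 18 h preincubation; compound pin-transfer; NKH477 0.25 uM final, 3 h, 37 C; LiveBLAzer FRET substrate 2 h RT.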

5-hydroxytryptamine receptor 2A (Homo sapiens), sequence (P28223 whole entry, looked up): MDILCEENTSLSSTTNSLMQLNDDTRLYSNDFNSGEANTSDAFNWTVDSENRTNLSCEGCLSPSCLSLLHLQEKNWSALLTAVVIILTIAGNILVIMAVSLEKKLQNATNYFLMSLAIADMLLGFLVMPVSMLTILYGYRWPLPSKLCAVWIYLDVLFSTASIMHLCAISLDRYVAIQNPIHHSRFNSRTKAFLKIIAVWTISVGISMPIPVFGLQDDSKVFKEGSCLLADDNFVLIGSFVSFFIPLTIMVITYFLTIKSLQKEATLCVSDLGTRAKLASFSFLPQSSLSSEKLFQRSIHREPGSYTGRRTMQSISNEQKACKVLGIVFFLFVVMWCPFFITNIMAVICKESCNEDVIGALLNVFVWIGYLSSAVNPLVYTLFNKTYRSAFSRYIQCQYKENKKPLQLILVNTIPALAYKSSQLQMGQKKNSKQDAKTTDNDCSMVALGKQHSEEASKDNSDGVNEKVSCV
KiSS-1 receptor (Homo sapiens), sequence (Q969F8 whole entry, looked up): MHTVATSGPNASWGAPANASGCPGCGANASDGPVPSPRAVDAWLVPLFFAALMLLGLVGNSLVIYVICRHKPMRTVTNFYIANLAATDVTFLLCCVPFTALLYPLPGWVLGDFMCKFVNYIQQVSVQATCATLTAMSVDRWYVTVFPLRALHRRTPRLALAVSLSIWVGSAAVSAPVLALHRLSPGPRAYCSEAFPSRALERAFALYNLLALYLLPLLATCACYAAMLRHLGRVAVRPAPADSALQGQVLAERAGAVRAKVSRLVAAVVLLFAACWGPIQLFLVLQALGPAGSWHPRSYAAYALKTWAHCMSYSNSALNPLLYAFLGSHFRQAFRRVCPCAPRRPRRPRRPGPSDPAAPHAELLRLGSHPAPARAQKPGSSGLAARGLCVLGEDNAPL
Beta-2 adrenergic receptor (Homo sapiens), sequence (P07550 whole entry, looked up): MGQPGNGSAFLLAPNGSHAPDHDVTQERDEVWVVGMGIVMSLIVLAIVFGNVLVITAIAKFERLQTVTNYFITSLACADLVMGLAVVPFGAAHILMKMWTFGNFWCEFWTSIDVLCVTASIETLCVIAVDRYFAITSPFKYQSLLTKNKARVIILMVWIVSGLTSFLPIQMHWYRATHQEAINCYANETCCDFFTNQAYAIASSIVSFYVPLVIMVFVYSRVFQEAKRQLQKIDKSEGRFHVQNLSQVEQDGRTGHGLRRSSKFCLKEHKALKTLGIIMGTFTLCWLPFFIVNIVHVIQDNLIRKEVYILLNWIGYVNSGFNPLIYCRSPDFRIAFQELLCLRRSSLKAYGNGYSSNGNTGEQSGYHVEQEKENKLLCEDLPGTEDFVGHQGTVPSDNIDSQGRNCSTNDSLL
Muscarinic acetylcholine receptor M1 (Homo sapiens), sequence (P11229 whole entry, looked up): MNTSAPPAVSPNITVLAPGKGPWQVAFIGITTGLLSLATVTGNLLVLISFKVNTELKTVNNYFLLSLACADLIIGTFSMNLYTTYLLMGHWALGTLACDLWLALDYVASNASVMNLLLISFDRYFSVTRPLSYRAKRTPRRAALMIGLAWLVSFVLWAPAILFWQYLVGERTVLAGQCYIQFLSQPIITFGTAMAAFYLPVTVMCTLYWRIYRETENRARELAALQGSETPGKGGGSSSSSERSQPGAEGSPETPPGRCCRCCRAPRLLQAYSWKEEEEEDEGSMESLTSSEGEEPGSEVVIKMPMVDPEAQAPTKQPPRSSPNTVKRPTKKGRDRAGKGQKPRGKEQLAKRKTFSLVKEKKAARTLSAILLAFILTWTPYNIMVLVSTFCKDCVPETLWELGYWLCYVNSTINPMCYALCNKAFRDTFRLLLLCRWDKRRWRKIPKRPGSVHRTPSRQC
Gonadotropin-releasing hormone receptor (Homo sapiens), sequence (P30968 whole entry, looked up): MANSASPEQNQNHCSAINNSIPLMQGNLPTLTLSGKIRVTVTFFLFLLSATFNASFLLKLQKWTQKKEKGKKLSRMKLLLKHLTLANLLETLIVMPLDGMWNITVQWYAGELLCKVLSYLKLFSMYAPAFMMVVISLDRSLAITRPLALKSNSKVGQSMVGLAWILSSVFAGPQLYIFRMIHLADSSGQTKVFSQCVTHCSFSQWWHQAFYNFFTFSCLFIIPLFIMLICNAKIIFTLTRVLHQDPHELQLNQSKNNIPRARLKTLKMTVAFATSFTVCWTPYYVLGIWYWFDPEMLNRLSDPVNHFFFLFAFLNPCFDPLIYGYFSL
D(2) dopamine receptor (Homo sapiens), sequence (P14416 whole entry, looked up): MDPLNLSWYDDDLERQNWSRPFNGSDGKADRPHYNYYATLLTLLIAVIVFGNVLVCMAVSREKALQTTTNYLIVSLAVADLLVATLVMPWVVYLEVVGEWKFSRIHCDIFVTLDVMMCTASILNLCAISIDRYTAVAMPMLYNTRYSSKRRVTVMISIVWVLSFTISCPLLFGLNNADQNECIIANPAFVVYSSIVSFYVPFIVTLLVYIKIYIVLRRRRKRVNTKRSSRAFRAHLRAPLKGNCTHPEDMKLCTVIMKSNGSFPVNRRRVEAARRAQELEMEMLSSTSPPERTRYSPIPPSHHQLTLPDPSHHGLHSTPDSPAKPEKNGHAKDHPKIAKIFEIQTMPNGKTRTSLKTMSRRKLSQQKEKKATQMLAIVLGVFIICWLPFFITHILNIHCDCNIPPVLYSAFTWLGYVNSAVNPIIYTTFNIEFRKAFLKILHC

Consider `CNC(=O)c1ccccc1Sc1ccc2c(/C=C/c3ccccn3)n[nH]c2c1`, for which the Potency result in [1], in [3], in assay [6], in assay [7], in assay [8] and in [9] was “inactive” in each case. Moreover, the Potency entry in [10], in assay [11], in [12], in assay [13] and in [14] was “inactive” in each case. Further, the Potency in [2] is 0.0841 µM (active). For the same molecule, the outcome in assay [4] and in assay [5] was inactive.

As to `Nc1ccc(F)c([N+](=O)[O-])c1`, the Potency result in assay [1], in assay [2], in [3], in assay [6], in [7] and in assay [8] was “inactive” throughout. Further, the Potency entry in [9], in assay [15], in [16], in assay [17], in [11] and in assay [18] was “inactive” in each case. The Potency result in assay [19], in [12] and in [13] was “inactive” in each case. Also, the outcome in [4] and in assay [5] was inactive.

With `CCS(=O)(=O)CCn1c([N+](=O)[O-])cnc1C`, the Potency entry in assay [1], in assay [2], in [3], in assay [6], in [8] and in assay [15] was “inactive” in each case. Besides, the Potency result in assay [18], in [12] and in assay [14] was “inactive” in each case. Further, the outcome in [4] and in assay [5] was inactive.

On to `OC1CCC(C2CCCCC2)CC1` (configuration not stated), for which the Potency entry in assay [1], in [2], in assay [3], in assay [6], in assay [7] and in [9] was “inactive” each time. Further, the Potency result in [15], in assay [10], in assay [16], in assay [17], in assay [11] and in assay [18] was “inactive” in each case. Moreover, the Potency entry in [19], in [13] and in [14] was “inactive” each time. The outcome in assay [4] and in assay [5] was inactive.

As for `COC(=O)c1cc(C(=O)OC)cc(S(=O)(=O)O)c1`, the Potency entry in assay [1], in [2], in [3], in assay [6], in [9] and in [15] was “inactive” each time. Besides, the Potency result in assay [16], in assay [17], in assay [11], in assay [18], in assay [19] and in assay [12] was “inactive” throughout. Also, the Potency result in [13] and in assay [14] was “inactive” each time. Moreover, the outcome in assay [4] and in assay [5] was inactive.

In the case of `Cc1cc(S(=O)(=O)O)ccc1N=Nc1c(O)ccc2ccccc12`, the Potency in assay [1] is 43.3 µM (active). Moreover, the Potency result in [2], in [3], in [7], in assay [8], in assay [10] and in [16] was “inactive” in each case. Moreover, the Potency entry in assay [17], in assay [11], in assay [18], in assay [13] and in [14] was “inactive” throughout. Further, the result in [4] and in assay [5] was inactive.

As for `C/C=C(/C(=C/C)c1ccc(O)cc1)c1ccc(O)cc1`, the Potency in assay [1] is 15 µM (active); in [17], 2.9 µM (active). Further, the Potency entry in assay [2], in assay [3], in assay [6], in assay [7], in assay [8] and in assay [11] was “inactive” throughout. The Potency entry in assay [19], in assay [13] and in assay [14] was “inactive” throughout. The outcome in [4] and in [5] was inactive.

For `COc1c(C)c2c(c(O)c1C/C=C(\C)CCC(=O)O)C(=O)OC2`, the Potency result in [1], in assay [2], in [3], in assay [6], in [7] and in [8] was “inactive” in each case. Further, in assay [13], the Potency result is “inactive”. Moreover, the outcome in assay [4] and in assay [5] was inactive.

Turning to `CCC(CO)(CO)[N+](=O)[O-]`, the Potency entry in assay [1], in assay [2], in assay [3], in assay [7], in [8] and in [9] was “inactive” each time. In addition, the Potency result in assay [15], in [10], in assay [16], in assay [17], in assay [18] and in [19] was “inactive” throughout. Also, the Potency result in [12] and in [13] was “inactive” each time. Besides, the result in assay [4] and in assay [5] was inactive.

As for `Oc1ccc(-c2ccc(O)cc2)cc1`, the Potency result in assay [1], in assay [3], in assay [6], in [7], in assay [8] and in assay [10] was “inactive” throughout. For the same molecule, the Potency entry in assay [16], in assay [17], in [19], in [12], in assay [13] and in [14] was “inactive” in each case. For the same molecule, in assay [2], the Potency is 30.8 µM (active). Moreover, the result in assay [4] and in assay [5] was inactive.
